From PubChem BioAssay (Tox21)
Several values for one entry are separate records, joined by “and”; a condition that tells them apart may be missing. Equal values may be shown once. Inconclusive results are not listed. Activity calls are given as the source filed them. Unless noted, calls come from the whole dose curve; as a rule, active = well fitted curve in the direction sought with a large enough effect in the repeat runs; inconclusive = weak or mixed curves; inactive = no such curve, though single readings can be large; an effect the other way counts as inactive or inconclusive.

Key:
[1] = qHTS assay for small molecules that induce genotoxicity in human embryonic kidney cells expressing luciferase-tagged ATAD5 (AID 651632); note: nearly all actives have a fitted effect of over 15% in size
Procedure, shortened: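 Increased luciferase signal from ATAD5-tagged reporter cells indicates DNA-damage-driven ATAD5 induction. HEK293T cells are treated for 16 hr at 37C before detection with Amplite.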

[2] = qHTS assay for small molecule agonists of the p53 signaling pathway - cell viability (AID 651633; calls by dose curve;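 note: p53RE-bla HCT reporter cells with a stable beta-lactamase p53 reporter; series mostly up to about 83 µM; nearly all actives have a fitted effect of over 30% in size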)
Procedure, shortened: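 Viability counter-read: CellTiter-Glo luminescence (30 min, room temperature) in the same p53RE-bla plates. These plates had been exposed to compounds for 16 h at 37 C.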

[3] = qHTS assay for small molecules that induce genotoxicity in human embryonic kidney cells expressing luciferase-tagged ATAD5 - cell viability (AID 651634; calls by dose curve; note: nearly all actives have a fitted effect of over 25% in size)
Procedure, shortened: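 Cytotoxicity counterscreen in HEK293T cells bearing an ATAD5-luciferase reporter: live-cell protease activity measured by CellTiter-Fluor fluorescence after 15.5 hr compound exposure.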

[4] = qHTS assay for small molecule disruptors of the mitochondrial membrane potential - cell viability (AID 720634; calls by dose curve;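 note: human HepG2 liver cancer cells; series mostly up to about 83 µM; nearly all actives have a fitted effect of over 20% in size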)
Procedure, shortened: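 After overnight attachment at 37 C, HepG2 cells received compound or DMSO vehicle for 1 hr. Viability is then taken from ATP-driven luminescence following a 30 min room-temperature CellTiter-Glo step.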

[5] = qHTS assay to test for compound auto fluorescence at 590 nm (red) in HepG2 cells (AID 720674)
Procedure, shortened: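 1 hr compound incubation on HepG2 cells, 37 C, 5% CO2; plate read ex 540 nm / em 590 nm; intensities reported as Rose Bengal sodium equivalents.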

[6] = qHTS assay to test for compound auto fluorescence at 535 nm (green) in HepG2 cells (AID 720675)
[7] = qHTS assay to test for compound auto fluorescence at 460 nm (blue) in HEK293 cells (AID 720678)
Procedure, shortened: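 Blue read-out at excitation 405 nm and emission 460 nm follows overnight compound exposure of HEK293 cells at 37C in 5% CO2. Activity is given as auto fluorescence equivalency to triamterene.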

[8] = qHTS assay to test for compound auto fluorescence at 535 nm (green) in HEK293 cells (AID 720680)
[9] = qHTS assay to test for compound auto fluorescence at 460 nm (blue) in HEK293 cell free culture (AID 720681)
Procedure, shortened: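 Blue fluorescence (Ex 405/Em 460 nm, triamterene-equivalent) was read immediately after pin transfer of compound or DMSO into medium (DMEM, 10% FBS) without cells.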

[10] = qHTS assay to test for compound auto fluorescence at 535 nm (green) in HEK293 cell free culture (AID 720682)
Procedure, shortened: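 Steps: dispense DMEM/10% FBS into empty wells; pin in compound or DMSO; measure fluorescence at 485/535 nm. Values are fluorescein equivalents.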

[11] = qHTS assay to test for compound auto fluorescence at 590 nm (red) in HEK293 cell free culture (AID 720683)
Procedure, shortened: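 Red-channel autofluorescence of compounds in culture medium (DMEM, 10% FBS), no cells, measured at 540/590 nm. Rose Bengal sodium is the reference fluorophore for equivalence.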

[12] = qHTS assay to test for compound auto fluorescence at 590 nm (red) in HepG2 cell free culture (AID 720684)
Procedure, shortened: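 Plate contents were MEM with 10% FBS plus test compound or DMSO, no cells. Fluorescence was recorded with 540 nm excitation and 590 nm emission.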

[13] = qHTS assay to test for compound auto fluorescence at 460 nm (blue) in HepG2 cell free culture (AID 720685)
Procedure, shortened: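 Compound (23 nL) or DMSO pinned into cell-free MEM with 10% FBS; blue fluorescence read at 405/460 nm excitation/emission, expressed as auto-fluorescence equivalency to triamterene.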

[14] = qHTS assay to test for compound auto fluorescence at 535 nm (green) in HepG2 cell free culture (AID 720686)
[15] = qHTS assay to test for compound auto fluorescence at 460 nm (blue) in HepG2 cells (AID 720687)
Procedure, shortened: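 Blue-channel autofluorescence (Ex/Em 405/460 nm, triamterene-equivalent) was measured after 1 hr compound exposure at 37 C, 5% CO2. Cells were HepG2, plated overnight at 37 C in MEM plus 10% FBS.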

[16] = qHTS assay to identify small molecule antagonists of the glucocorticoid receptor (GR) signaling pathway - cell viability counter screen (AID 720693); note: nearly all actives have a fitted effect of over 55% in size
[17] = qHTS assay for identifying genotoxic compounds that show differential cytotoxicity against isogenic chicken DT40 cell lines with known DNA damage response pathways - wild type cell line (AID 743012); note: potency is the fitted concentration of half-maximal effect; nearly all actives have a fitted effect of over 60% in size
Procedure, shortened: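 Cells (DT40 wild type, 300/well) are treated with DMSO-dissolved compounds after a ~0.5 h pre-incubation and kept 40 h at 37 C/5% CO2. Viability is then measured by CellTiter-Glo luminescence following 30 min at room temperature.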

[18] = qHTS assay for identifying genotoxic compounds that show differential cytotoxicity against isogenic chicken DT40 cell lines with known DNA damage response pathways - Rev3 mutant cell line (AID 743014); note: potency is the fitted concentration of half-maximal effect; nearly all actives have a fitted effect of over 55% in size
[19] = qHTS assay for identifying genotoxic compounds that show differential cytotoxicity against isogenic chicken DT40 cell lines with known DNA damage response pathways - Rad54/Ku70 mutant cell line (AID 743015); note: potency is the fitted concentration of half-maximal effect; nearly all actives have a fitted effect of over 60% in size
[20] = qHTS assay to identify small molecule antagonists of the androgen receptor (AR) signaling pathway - cell viability counter screen (AID 743033; note: nearly all actives have a fitted effect of over 45% in size)
[21] = qHTS assay to identify small molecule antagonists of the androgen receptor (AR) signaling pathway using the MDA cell line - cell viability counter screen (AID 743041; note: nearly all actives have a fitted effect of over 45% in size)
Procedure, shortened: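 R1881-driven MDA-kb2 AR-luc cells, 3,000/well, were dosed with library compounds for 16 h; cell health came from CellTiter-Fluor fluorescence in the reporter wells.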

[22] = qHTS assay to identify small molecule antagonists of the thyroid receptor (TR) signaling pathway (AID 743065); note: series mostly up to about 70 µM; nearly all actives have a fitted effect of over 55% in size
Procedure, shortened: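 Antagonism measured as loss of luciferase signal in GH3 cells stably carrying a TRE-luciferase reporter, co-treated with compound and T3 (1 nM final) for 23.5 h at 37 C. Viability was read in the same well by CellTiter-Fluor.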

[23] = tested on: thyroid hormone receptor (rat, GH3 cells); experiment: qHTS assay to identify small molecule agonists of the thyroid receptor (TR) signaling pathway (AID 743066; calls by dose curve)
[24] = qHTS assay to identify small molecule antagonists of the estrogen receptor alpha (ER-alpha) signaling pathway - cell viability counter screen (AID 743074; calls by dose curve;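 note: HEK293 cells carrying ER-alpha-UAS-bla reporter stimulated with 17beta-estradiol; nearly all actives have a fitted effect of over 45% in size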)
[25] = biological target: Estrogen receptor (Homo sapiens) (UniProt P03372); experiment: qHTS assay to identify small molecule agonists of the estrogen receptor alpha (ER-alpha) signaling pathway (AID 743075; calls by dose curve;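 note: HEK293 GripTite cells with ER-alpha and UAS-driven beta-lactamase reporter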)
Chain of Estrogen receptor (Homo sapiens) (P03372 whole entry, looked up): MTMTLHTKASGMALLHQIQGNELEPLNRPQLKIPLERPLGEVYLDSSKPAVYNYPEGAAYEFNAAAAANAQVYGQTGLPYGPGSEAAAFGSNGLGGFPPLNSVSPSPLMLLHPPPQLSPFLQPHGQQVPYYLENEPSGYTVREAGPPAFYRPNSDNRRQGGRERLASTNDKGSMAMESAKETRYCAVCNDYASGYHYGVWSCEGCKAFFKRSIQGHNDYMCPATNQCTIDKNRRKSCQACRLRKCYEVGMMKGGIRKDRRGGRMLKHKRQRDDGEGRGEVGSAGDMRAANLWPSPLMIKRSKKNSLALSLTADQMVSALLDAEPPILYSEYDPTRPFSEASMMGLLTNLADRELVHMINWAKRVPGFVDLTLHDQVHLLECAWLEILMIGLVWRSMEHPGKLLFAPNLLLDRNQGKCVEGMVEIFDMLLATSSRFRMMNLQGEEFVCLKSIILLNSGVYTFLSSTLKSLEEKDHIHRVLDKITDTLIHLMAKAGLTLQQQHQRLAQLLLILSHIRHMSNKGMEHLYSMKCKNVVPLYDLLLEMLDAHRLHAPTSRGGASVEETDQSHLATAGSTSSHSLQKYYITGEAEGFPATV

[26] = biological target: Estrogen receptor (Homo sapiens) (UniProt P03372); experiment: qHTS assay to identify small molecule agonists of the estrogen receptor alpha (ER-alpha) signaling pathway using the BG1 cell line (AID 743079); note: nearly all actives have a fitted effect of over 20% in size
[27] = qHTS assay to identify small molecule antagonists of the estrogen receptor alpha (ER-alpha) signaling pathway using the BG1 cell line (AID 743080; calls by dose curve;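 note: BG1 cells stimulated with 17beta-estradiol alongside compound; series mostly up to about 70 µM; nearly all actives have a fitted effect of over 25% in size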)
Procedure, shortened: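 Luminescence from a 4×ERE-luciferase reporter in BG1-Luc-4E2 cells served as read-out. Cells, pre-cultured 5 days in stripped-serum phenol-red-free medium, were exposed to compound with 17beta-estradiol co-stimulation for 21.5 h at 37 C.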

[28] = qHTS assay to identify small molecule antagonists of the estrogen receptor alpha (ER-alpha) signaling pathway using the BG1 cell line - cell viability counter screen (AID 743081);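 note: compound given together with 17beta-estradiol as the ER stimulus; series mostly up to about 70 µM; nearly all actives have a fitted effect of over 45% in size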
Aromatase (Homo sapiens) = Aromatase (Homo sapiens) (UniProt P11511); experiment: qHTS assay to identify aromatase inhibitors (AID 743083); note: potency is the fitted concentration of half-maximal effect; nearly all actives have a fitted effect of over 55% in size
Chain of Aromatase (Homo sapiens) (P11511 whole entry, looked up): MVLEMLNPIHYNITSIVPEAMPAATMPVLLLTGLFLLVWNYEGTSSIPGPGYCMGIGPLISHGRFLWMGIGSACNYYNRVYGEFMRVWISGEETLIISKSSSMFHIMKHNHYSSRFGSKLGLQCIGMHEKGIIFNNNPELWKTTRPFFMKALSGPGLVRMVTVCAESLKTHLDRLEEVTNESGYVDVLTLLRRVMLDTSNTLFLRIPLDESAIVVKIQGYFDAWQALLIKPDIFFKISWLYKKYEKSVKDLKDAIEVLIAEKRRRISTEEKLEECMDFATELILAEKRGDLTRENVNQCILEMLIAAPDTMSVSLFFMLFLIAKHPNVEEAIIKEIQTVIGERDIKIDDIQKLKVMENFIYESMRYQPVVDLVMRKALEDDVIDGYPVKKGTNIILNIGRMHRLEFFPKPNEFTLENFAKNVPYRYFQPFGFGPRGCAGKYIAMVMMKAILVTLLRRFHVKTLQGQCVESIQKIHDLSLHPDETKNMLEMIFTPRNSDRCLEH

[29] = qHTS assay to identify aromatase inhibitors - cell viability counter screen (AID 743084)
[30] = biological target: Aryl hydrocarbon receptor (Homo sapiens) (UniProt P35869); experiment: qHTS assay to identify small molecule that activate the aryl hydrocarbon receptor (AhR) signaling pathway (AID 743085); note: potency is the fitted concentration of half-maximal effect; nearly all actives have a fitted effect of over 15% in size
Chain of Aryl hydrocarbon receptor (Homo sapiens) (P35869 whole entry, looked up): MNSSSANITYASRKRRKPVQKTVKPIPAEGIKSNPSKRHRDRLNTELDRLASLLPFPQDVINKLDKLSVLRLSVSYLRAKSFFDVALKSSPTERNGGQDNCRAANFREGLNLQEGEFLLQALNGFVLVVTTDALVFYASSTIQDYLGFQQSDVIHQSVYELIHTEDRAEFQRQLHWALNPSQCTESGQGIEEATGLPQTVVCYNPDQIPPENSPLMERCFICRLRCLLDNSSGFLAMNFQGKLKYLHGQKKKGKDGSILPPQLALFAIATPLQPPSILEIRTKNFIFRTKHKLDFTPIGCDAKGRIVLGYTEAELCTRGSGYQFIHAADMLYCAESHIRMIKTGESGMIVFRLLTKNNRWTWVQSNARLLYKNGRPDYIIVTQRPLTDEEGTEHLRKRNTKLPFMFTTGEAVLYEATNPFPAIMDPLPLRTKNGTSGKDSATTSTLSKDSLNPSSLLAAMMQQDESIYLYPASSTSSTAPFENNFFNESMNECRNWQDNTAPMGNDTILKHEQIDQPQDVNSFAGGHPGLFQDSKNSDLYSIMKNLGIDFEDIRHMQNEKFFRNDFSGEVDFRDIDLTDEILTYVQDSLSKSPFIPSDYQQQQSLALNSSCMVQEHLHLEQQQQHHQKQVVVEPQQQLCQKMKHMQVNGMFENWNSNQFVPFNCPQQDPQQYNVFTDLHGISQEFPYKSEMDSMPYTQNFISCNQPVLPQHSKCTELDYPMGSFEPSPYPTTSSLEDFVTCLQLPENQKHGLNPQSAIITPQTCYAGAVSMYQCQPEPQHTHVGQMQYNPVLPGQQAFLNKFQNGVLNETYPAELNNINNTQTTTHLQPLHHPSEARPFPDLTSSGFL
Procedure, shortened: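 Steps: seed HepG2-AhR-luc cells; allow 5 h at 37C; pin-transfer test compound or vehicle; incubate 24 h at 37C; add viability dye (30 min, 37C) and read fluorescence; add luciferase substrate (30 min, RT) and read luminescence.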

[31] = qHTS assay to identify small molecule that activate the aryl hydrocarbon receptor (AhR) signaling pathway - cell viability counter screen (AID 743086)
Procedure, shortened: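 Cytotoxicity counter screen: CellTiter-Fluor signal (30 min, 37 C) in 4000 HepG2 cells/well carrying the DRE-luciferase reporter, following 24 h compound exposure at 37 C.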

[32] = biological target: Peroxisome proliferator-activated receptor gamma (Homo sapiens) (UniProt P37231); experiment: qHTS assay to identify small molecule agonists of the peroxisome proliferator-activated receptor gamma (PPARg) signaling pathway (AID 743094; active = well fitted activation curve with a large enough effect in the signal ratio in the repeat runs, not every such curve was filed as active; the % refers to the signal ratio)
Chain of Peroxisome proliferator-activated receptor gamma (Homo sapiens) (P37231 whole entry, looked up): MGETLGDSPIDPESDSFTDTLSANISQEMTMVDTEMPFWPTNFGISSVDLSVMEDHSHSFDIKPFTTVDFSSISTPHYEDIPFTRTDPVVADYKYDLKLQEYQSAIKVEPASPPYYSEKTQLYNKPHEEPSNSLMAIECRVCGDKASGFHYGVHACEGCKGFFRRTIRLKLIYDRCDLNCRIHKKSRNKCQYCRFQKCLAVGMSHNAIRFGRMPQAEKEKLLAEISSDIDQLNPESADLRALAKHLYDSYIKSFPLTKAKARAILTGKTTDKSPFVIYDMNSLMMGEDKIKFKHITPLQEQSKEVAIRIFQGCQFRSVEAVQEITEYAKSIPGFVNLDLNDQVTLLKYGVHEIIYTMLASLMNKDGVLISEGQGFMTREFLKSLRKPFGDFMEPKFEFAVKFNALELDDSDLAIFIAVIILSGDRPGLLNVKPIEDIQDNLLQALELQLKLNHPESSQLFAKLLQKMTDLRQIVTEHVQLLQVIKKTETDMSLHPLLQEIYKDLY
Procedure, shortened: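 Quantitative HTS agonist mode: stable HEK293H line with UAS-beta-lactamase reporter under PPARg control, 17 h compound exposure at 37C, fluorescence after 1 h FRET substrate loading at room temperature.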

[33] = qHTS assay to identify small molecule antagonists of the estrogen receptor alpha (ER-alpha) signaling pathway using the BG1 cell line in the presence of 0.1 nM 17-beta-estradiol - cell viability counter screen (AID 1259241); note: nearly all actives have a fitted effect of over 40% in size
Procedure, shortened: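 The cell line endogenously expresses full-length ER-alpha and carries four EREs driving luciferase. Cells are cultured 5 days hormone-free, treated 22 hr with compounds and 0.1 nM estradiol, then viability is read by fluorescence.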

[34] = qHTS assay to identify small molecule antagonists of the androgen receptor (AR) signaling pathway using the MDA cell line in the presence of 0.5 nM R1881 - cell viability counter screen (AID 1259242); note: nearly all actives have a fitted effect of over 45% in size
Procedure, shortened: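 Cytotoxicity toward MDA-kb2 cells is measured by CellTiter-Fluor live-cell protease fluorescence after 16 hr compound exposure at 37C in the presence of 0.5 nM R1881 stimulator.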

[35] = biological target: Estrogen receptor (Homo sapiens) (UniProt P03372); experiment: qHTS assay to identify small molecule antagonists of the estrogen receptor alpha (ER-alpha) signaling pathway using the BG1 cell line in the presence of 0.1 nM 17-beta-estradiol (AID 1259244); note: nearly all actives have a fitted effect of over 50% in size
Procedure, shortened: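 After 5 days in hormone-depleted medium (charcoal-stripped serum, no phenol red), VM7Luc4E2 cells were seeded, incubated 24 h, then co-treated with compound and 0.1 nM (final) estradiol for 22 h before luminescence detection.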

[36] = qHTS assay to identify small molecule phospholipidosis (PLD) inducers (AID 1259344; active = well fitted curve in the direction sought with a large enough effect; an effect the other way counts as inactive or inconclusive)
Procedure, shortened: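 Fluorescent phospholipid staining (LipidTOX Red) measured by automated microscopy in fixed HepG2 cells after 24 h treatment; nuclei counterstained with Hoechst 33342; amiodarone as reference inducer.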

[37] = biological target: Estrogen receptor (Homo sapiens) (UniProt P03372); experiment: qHTS assay to identify small molecule agonists of the estrogen receptor alpha (ER-alpha) signaling pathway in the presence of an antagonist (AID 1259383; calls by dose curve; note: top concentration of the series differs between compounds; nearly all actives have a fitted effect of over 15% in size)
Procedure, shortened: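 Cells are hormone-deprived for 5 days (charcoal-stripped FBS, no phenol red), plated for 24hr, spiked with 10.0nM ICI-182,780, then dosed at 15 concentrations. After 22hr at 37C, ONE-Glo luminescence reports ERE-luciferase activity.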

[38] = biological target: Acetylcholinesterase (Homo sapiens) (UniProt P22303); experiment: Acetylcholinesterase (AChE) small molecule antagonists: colormetric cell-based qHTS assay (AID 1347395; calls by dose curve; note: nearly all actives have a fitted effect of over 30% in size)
Chain of Acetylcholinesterase (Homo sapiens) (P22303 whole entry, looked up): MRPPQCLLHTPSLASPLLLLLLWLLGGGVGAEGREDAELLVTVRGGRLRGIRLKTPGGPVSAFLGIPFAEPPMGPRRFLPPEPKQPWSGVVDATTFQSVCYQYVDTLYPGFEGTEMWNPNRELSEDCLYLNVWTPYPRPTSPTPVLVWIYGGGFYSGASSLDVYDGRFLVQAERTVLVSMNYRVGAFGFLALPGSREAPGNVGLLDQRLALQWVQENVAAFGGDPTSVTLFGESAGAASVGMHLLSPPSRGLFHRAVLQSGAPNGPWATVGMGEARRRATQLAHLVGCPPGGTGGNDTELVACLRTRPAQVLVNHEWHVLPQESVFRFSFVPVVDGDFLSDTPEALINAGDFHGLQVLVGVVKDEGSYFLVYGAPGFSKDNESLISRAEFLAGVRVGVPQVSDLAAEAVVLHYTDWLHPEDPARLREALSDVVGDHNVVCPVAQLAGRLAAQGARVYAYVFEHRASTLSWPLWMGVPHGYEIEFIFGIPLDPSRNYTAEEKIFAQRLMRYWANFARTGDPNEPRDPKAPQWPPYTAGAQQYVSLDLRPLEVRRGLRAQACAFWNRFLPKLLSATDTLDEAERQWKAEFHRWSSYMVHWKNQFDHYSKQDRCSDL
Procedure, shortened: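 Endogenous AChE of human neuroblastoma SH-SY5Y cells was measured with an Ellman-type DTNB/acetylthiocholine mix. Compound pretreatment lasted 30 min at 37 C; substrate reaction ran 90 min at 37 C.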

[39] = biological target: Acetylcholinesterase (Homo sapiens) (UniProt P22303); experiment: Acetylcholinesterase (AChE) small molecule antagonists: enzyme-based qHTS assay (AID 1347397; calls by dose curve; note: nearly all actives have a fitted effect of over 55% in size); conditions: Potency: AChE enzyme activity inhibition; outcome: AChE enzyme activity inhibition
Procedure, shortened: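 Absorbance-based detection of thiocholine with DTNB served as the read-out. Recombinant human AChE was exposed to compound for 30 min at RT before a 10 min RT incubation with acetylthiocholine.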

[40] = biological target: Acetylcholinesterase (Homo sapiens) (UniProt P22303); experiment: Acetylcholinesterase (AChE) small molecule antagonists: fluorescence cell-based qHTS assay (AID 1347398; calls by dose curve; note: nearly all actives have a fitted effect of over 50% in size); conditions: Potency: AChE activity; outcome: AChE activity
Procedure, shortened: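 Fluorimetric cell-based assay: intact SH-SY5Y cells, 30 min compound preincubation at 37 C, acetylthiocholine substrate with thiol probe Thiolite Green, 40 min RT development, fluorescence 490/520 nm.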

[41] = biological target: Acetylcholinesterase (Homo sapiens) (UniProt P22303); experiment: Acetylcholinesterase (AChE) small molecule antagonists: enzyme-based qHTS assay with human liver microsomes (AID 1347399; calls by dose curve; note: nearly all actives have a fitted effect of over 60% in size); conditions: Potency: qHTS inhibition; outcome: qHTS inhibition
Procedure, shortened: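 Recombinant human AChE (50 mU/mL in the enzyme mix) and human liver microsomes (0.25 mg/mL final) were preincubated with compound and NADPH (0.25 mg/mL final) for 30 min at 37 C. Acetylthiocholine/DTNB was then added; thiocholine was read colorimetrically after 10 min at room temperature.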

Measured: Potency

CCC1(c2cnc[nH]2)Cc2ccccc2C1
active: [17] 21.1 µM and 26.6 µM | [18] 26.6 µM | [19] 26.6 µM | Aromatase (Homo sapiens) 26.6 µM | [30] 23.7 µM and 8.41 µM
inactive: all other assays above
